From PubChem BioAssay
Most compounds without a hit are left out; they make up all but 1.5% or so of the library.
sEH activator = increases human soluble epoxide hydrolase activity; P34913; purified human sEH enzymatic activity, activator screen; activation, % at 2 µM; 91,000 tested, 0.04% active; AID 717; in the data active = activation above about 37%
sEH inhibitor = soluble epoxide hydrolase (human) inhibition; recombinant human sEH enzymatic activity assay; inhibition, % at 2 µM; 91,000 tested, 0.34% active; in the data active = inhibition above about 80%
PLAP act = activators of human placental alkaline phosphatase; P05187; purified PLAP enzyme, luminescent substrate read-out; hits give high values; activation fold at 20 µM; 96,000 tested, 1.2% active; in the data active = activation fold above about 2
BAP1 inh = blocks human BAP1 ubiquitin-AMC hydrolysis; Q92560; recombinant BAP1, Ub-AMC hydrolysis fluorescence kinetic; hits give low values; calls only at 20 µM; 72,000 tested, 0.48% active;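 active = activity remaining at or below 50% of control, provided the compound also passes the data quality filters; inactive = the rest, including low values that fail the filters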
BAP1 inh conf = BAP1 (human) enzyme inhibition, confirmed; purified BAP1, Ub-ethyl ester hydrolysis, HPLC; hits give low values; shares compounds with BAP1 inh; 310 tested, 8% active; AID 753; % of control activity, % at 20 µM;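 active = percent of control activity at or below 60%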
Calls only.

Cc1cc(C)n(-c2ccc(C(=O)OCC(=O)c3ccc(Br)s3)cc2)n1 was read as sEH activator inactive, sEH inhibitor inactive, PLAP act inactive, BAP1 inh active and BAP1 inh conf inactive.
`O=C(CCSc1nnc2scc(-c3ccccc3)n12)Nc1nc(-c2ccccc2)ns1` gave sEH activator inactive, sEH inhibitor inactive, PLAP act inactive, BAP1 inh active and BAP1 inh conf inactive.
Screening CCOc1ccc2nc(NC(=O)CN3CCC(n4nnc5cc(F)ccc54)CC3)sc2c1 returned sEH activator inactive, sEH inhibitor inactive, PLAP act inactive, BAP1 inh active and BAP1 inh conf inactive.
Screening CCOC(=O)N1CCC(NC(=O)C2CCCN(C(=O)N3CCOc4ccccc43)C2)CC1 (stereo unspecified) returned PLAP act inactive and BAP1 inh inactive.
CCOC(=O)COc1nc(C)c(Br)c(OC)n1 was read as sEH activator inactive, sEH inhibitor inactive, PLAP act inactive, BAP1 inh active and BAP1 inh conf inactive.
Screening O=C(c1cccs1)c1ccc(-c2cccs2)s1 returned PLAP act inactive, BAP1 inh active and BAP1 inh conf inactive.
